This is part of a sample that, as a whole, favours compounds with a hit. Of some 83,000 tested, about 20% had one in any assay.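 Note: values are percent growth. 100 is the growth of untreated cells, values between 100 and 0 indicate rising inhibition; between -100 and 0 indicates cell death.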 Values without a mark were called inactive. Calls of active or inactive are those of the source. The calls were made as follows: active = growth percent below 10; inactive = the rest.
Tests used:
Assay in all cases: NCI-60 one-dose screen, 48 h (100 = growth as untreated, 0 = no growth, -100 = all killed)
Conditions in all cases: 10 µM unless noted
[1] = tested on: MOLT-4 leukemia
[2] = tested on: SR leukemia
[3] = tested on: RPMI-8226 leukemia
[4] = tested on: OVCAR-8 ovarian
[5] = tested on: OVCAR-5 ovarian
[6] = tested on: OVCAR-4 ovarian
[7] = tested on: SK-OV-3 ovarian
[8] = tested on: OVCAR-3 ovarian
[9] = tested on: HS 578T breast
[10] = tested on: NCI/ADR-RES ovarian
[11] = tested on: T-47D breast
[12] = tested on: BT-549 breast
[13] = tested on: MDA-MB-435 melanoma
[14] = tested on: SW-620 colon
[15] = tested on: MCF7 breast
[16] = tested on: HCT-116 colon
[17] = tested on: HCC-2998 colon
[18] = tested on: KM12 colon
[19] = tested on: IGROV1 ovarian

SMILES	growth [1]	growth [2]	growth [3]	growth [4]	growth [5]	growth [6]	growth [7]	growth [8]	growth [9]	growth [10]	growth [11]	growth [12]	growth [13]	growth [14]	growth [15]	growth [16]	growth [17]	growth [18]	growth [19]
O=C1NC(=O)C(=Cc2cn(C(=O)c3ccccc3)c3ccccc23)C(=O)N1	88.3%	90.5%	114%	92.3%	94.7%	92.1%	91.5%	108%	103%	97.1%	95.2%	105%	105%	93.7%	89.4%	102%	93.4%	108%	–
COC(C(=O)[C@@H](O)[C@@H](C)O)[C@@H]1Cc2cc3cc(O[C@H]4C[C@@H](O[C@H]5C[C@@H](O)[C@H](O)C(C)O5)[C@H](O)C(C)O4)c(C)c(O)c3c(O)c2C(=O)[C@H]1O[C@H]1C[C@@H](O[C@H]2C[C@@H](O[C@H]3C[C@@H](O)[C@@H](O)C(C)O3)[C@@H](O)C(C)O2)[C@H](O)C(C)O1 (stereo partly specified)	23.9%	14.3%	–	2.92% (active)	13.7%	25.2%	25.5%	4.91% (active)	14.5%	85.5%	-1.75% (active)	-27.2% (active)	-37.2% (active)	22.2%	0.0061% (active)	2.29% (active)	-5.17% (active)	4.05% (active)	18.2%
CCOC(=O)[C@@H](C)C[C@H](Cc1ccccc1)NC(=O)c1csc([C@@H](C[C@H](C(C)C)N(C)C(=O)[C@H](CC)NC(=O)[C@H]2CCCCN2C)OC(C)=O)n1	9.18% (active)	6.66% (active)	–	5.75% (active)	31.5%	37.4%	20.9%	-6.1% (active)	9.11% (active)	7.74% (active)	53.1%	-18.9% (active)	-35.7% (active)	30.3%	18.8%	-7.81% (active)	3.85% (active)	4.85% (active)	22.6%
CCn1cnc2c(Nc3cccc(Cl)c3)nc(N[C@@H]3CCCC[C@@H]3N)nc21	-10.9% (active)	-32.7% (active)	-33.2% (active)	–	3.37% (active)	-7.56% (active)	40.1%	0.926% (active)	26.9%	11%	0.53% (active)	61.7%	11.4%	-4.4% (active)	4.02% (active)	0.716% (active)	2.16% (active)	-2.18% (active)	5.27% (active)
CN1C(=O)C(=Cc2cn(Cc3ccccc3)c3ccccc23)C(=O)N(C)C1=O	96.8%	68.6%	35.9%	90.5%	-6.96% (active)	49.8%	51.8%	71.2%	86.8%	–	42.8%	88.9%	102%	79.7%	64%	71%	81.8%	102%	–
c1ccc(COc2ccc3[nH]cc(CCN(Cc4ccccc4)Cc4ccccc4)c3c2)cc1	70.7%	69.5%	74.9%	98.1%	–	95.4%	91.2%	96.7%	99.5%	91.4%	62.9%	103%	102%	90.5%	79.3%	60.3%	99.7%	88%	90.7%
Clc1ccc(COC(Cn2ccnc2)c2ccc(Cl)cc2Cl)cc1 (stereo unspecified)	-28.4% (active)	-25.9% (active)	39.7%	51.8%	–	54%	91.2%	40.4%	69.2%	23.3%	48.3%	55.9%	27.5%	34.3%	57.9%	33.6%	64.2%	29.1%	35%
O=C1C2CC=CCC2C(=O)N1SC(Cl)(Cl)Cl (stereo unspecified)	36.3%	41.5%	33.1%	102%	111%	99.9%	–	76.8%	160%	104%	46.3%	125%	126%	8.03% (active)	83.3%	66.5%	105%	103%	31.7%
O=[N+]([O-])c1cc([N+](=O)[O-])c(Cl)cc1Cl	-21% (active)	-31.3% (active)	-50.2% (active)	-26.8% (active)	-69.1% (active)	-99% (active)	104%	-98% (active)	-27.6% (active)	-45.1% (active)	-35.3% (active)	–	-66.5% (active)	-77.1% (active)	-57.9% (active)	-98.8% (active)	38%	-81.1% (active)	–
C1CCC([PH+](C2CCCCC2)C2CCCCC2[PH+](C2CCCCC2)C2CCCCC2)CC1.O=C(C1[CH-]CCCC1)C1CCCC[N-]1.[Au] (stereo unspecified)	-5.55% (active)	-1.52% (active)	-10.6% (active)	3.3% (active)	-64.5% (active)	–	-52.2% (active)	-77.7% (active)	–	–	–	-14.7% (active)	-43.6% (active)	2.27% (active)	-42.9% (active)	-54% (active)	-83% (active)	-60.9% (active)	-33.5% (active)
O=C(N/N=C/c1ccc(N(CCCl)CCCl)cc1)c1cccc2ccccc12	51.4%	24.2%	73.9%	–	93%	88.5%	69.1%	61.8%	69.4%	72.9%	73.3%	67.4%	13.8%	54.1%	35.4%	48.1%	87.7%	67.4%	79.2%
Cc1c(C)c([N+](=O)[O-])c(C)c(C)c1[N+](=O)[O-]	100%	93%	106%	95.7%	93.8%	98.2%	117%	118%	118%	107%	101%	106%	91.9%	112%	107%	115%	104%	110%	–
ClCCN(CCCl)c1ccc(-n2cnc3c(Cl)ncnc32)cc1	7.06% (active)	-29.2% (active)	59.6%	35.1%	117%	–	90.5%	-35.4% (active)	49.5%	61%	41.1%	–	46.9%	-73.8% (active)	25.7%	33.6%	82.6%	46.3%	-84.5% (active)
Oc1ccc2c3c1OC1[C@@H](O)CC[C@@]4(O)[C@@H](C2)N(CC2CCC2)CC[C@]314 (stereo partly specified)	97.7%	99.5%	103%	104%	–	98.2%	109%	116%	105%	102%	100%	106%	101%	104%	92.5%	99.2%	–	104%	103%
COc1cc(/C=C\c2cc(OC)c(OC)c(OC)c2)cc(N/C=C\C(=O)c2cc(OC)c(OC)c(OC)c2)c1OC	28.7%	-5.44% (active)	22.8%	41.2%	31.8%	–	21.3%	9.78% (active)	1.26% (active)	19.5%	-3% (active)	43.9%	-37.3% (active)	28.2%	15.1%	17.8%	53.6%	21.8%	15.6%
O=C([O][Hg][CH2]C1COCC([CH2][Hg][O]C(=O)c2ccccc2)O1)c1ccccc1 (stereo unspecified)	-2.46% (active)	46.8%	71.8%	94%	134%	90.1%	118%	-94% (active)	89.1%	106%	11.4%	97.4%	90.2%	-91.2% (active)	20.9%	–	114%	102%	–
CCCCCCCCCCCCCC[P+](CCCCCC)(CCCCCC)CCCCCC	51.6%	62.4%	59.4%	-79.9% (active)	-7.29% (active)	-91.8% (active)	-3.34% (active)	-100% (active)	-35.8% (active)	-10.5% (active)	-14.8% (active)	–	-81% (active)	-86.3% (active)	-51.8% (active)	-70.8% (active)	–	-100% (active)	–
